Experimental data published in paper PMC5540273 (PLoS ONE, 2017).

Key:
Conditions in all cases: concentration: 1 μM, replicates: in singlicate; n = 1
PLK2 = test system: PLK2
PLK3 = test system: PLK3
PLK4 = test system: PLK4
PRKCD = test system: PRKCD
PRKCE = test system: PRKCE
PRKCH = test system: PRKCH
PRKCI = test system: PRKCI
PRKCQ = test system: PRKCQ
PRKD1 = test system: PRKD1
PRKD2 = test system: PRKD2
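Also: KINOMEscan kinase panel screen.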

Row | SMILES | %Inh (PLK2) | %Inh (PLK3) | %Inh (PLK4) | %Inh (PRKCD) | %Inh (PRKCE) | %Inh (PRKCH) | %Inh (PRKCI) | %Inh (PRKCQ) | %Inh (PRKD1) | %Inh (PRKD2)
1 | CN(C)c1ncnc2nc[nH]c12 [SKF-31736] | 20% | 30% | 1% | 0% | 3% | 0% | 0% | 0% | 0% | 0%
2 | Cl.O=C(Nc1ccc(Oc2ccc3[nH]c(NC(=O)c4ccco4)nc3c2)cc1)Nc1cc(C(F)(F)F)ccc1F [GW683134] | 0% | 0% | 0% | 4% | 0% | 0% | 0% | 9% | 0% | 0%
3 | CC(=O)Nc1cn2nc(Oc3cccc(NC(=O)c4cccc(C(F)(F)F)c4)c3)ccc2n1 | 0% | 0% | 0% | 0% | 0% | 0% | 0% | 0% | 18% | 17%
4 | COc1cc(Nc2nccc(N3CCC(NC(=O)Nc4ccc5c(c4)OCO5)C3)n2)cc(OC)c1OC (stereo not drawn) [GSK1379766] | 0% | 2% | 48% | 0% | 8% | 0% | 11% | 0% | 0% | 0%
5 | CC(C)c1nc(-c2ccc(F)c(NS(=O)(=O)c3c(F)cccc3F)c2)c(-c2ccnc(Nc3ccc(N4CCOCC4)nc3)n2)s1 [GSK1804250] | 0% | 0% | 99.8% | 8% | 7% | 21% | 39% | 0% | 93.6% | 99.4%
6 | Nc1ncc(-c2cn[nH]c2)c2scc(-c3ccc4c(c3)CCN4C(=O)Cc3ccccc3)c12 [GSK2593067] | 17% | 0% | 0% | 0% | 0% | 16% | 32% | 17% | 0% | 0%
7 | N#CC1(c2cccc(C(=O)Nc3cccc(Oc4ccc5nc(NC(=O)C6CC6)sc5n4)c3)c2)CC1 | 5% | 21% | 0% | 5% | 9% | 0% | 18% | 40% | 40% | 0%
8 | CC(C)NCC(Cc1ccccc1)NC(=O)c1cc(Br)c(-c2ccnc3[nH]ccc23)s1.Cl.Cl (stereo not drawn) [GSK1383281] | 13% | 38% | 90.1% | 84% | 89% | 82% | 19% | 50% | 75% | 71%
9 | CN(c1ccc(NC(=O)N2CCN(CCCN3CCOCC3)CC2)cc1)c1ccnc(Nc2ccc(CS(C)(=O)=O)cc2)n1.Cl [GW830899] | 0% | 0% | 39% | 23% | 0% | 0% | 43% | 0% | 0% | 0%
10 | COc1ccc(C)c(Nc2ccnc(Nc3ccc(-c4cnc[nH]4)cc3)n2)c1.Cl [GW784041] | 0% | 0% | 15% | 30% | 12% | 0% | 25% | 0% | 16% | 12%
11 | Cc1ccc(O)cc1Nc1ccnc2ccc(C(C)(C)C)cc12 [GW856805] | 29% | 15% | 27% | 17% | 31% | 3% | 39% | 0% | 0% | 13%
12 | Cc1cccc(Nc2nc(N[C@H]3CCCC[C@H]3N)ncc2C(N)=O)c1.Cl [GSK986310] | 0% | 0% | 16% | 53% | 56% | 43% | 28% | 53% | 50% | 56%
13 | NCCC(NC(=O)c1cc(Br)c(-c2ccnc3[nH]ccc23)s1)c1ccccc1.O=C(O)C(F)(F)F.O=C(O)C(F)(F)F (stereo not drawn) [GSK1307810] | 28% | 35% | 19% | 99.6% | 98.1% | 98.3% | 0% | 90% | 0% | 31%
14 | CCn1c(-c2nonc2N)nc2c(-c3ccccc3)ncc(OCCCN)c21.O=C(O)C(F)(F)F.O=C(O)C(F)(F)F [GSK260205] | 0% | 0% | 0% | 97.9% | 97.3% | 95.6% | 69% | 93% | 91.2% | 93.6%
15 | COc1cccc(CC(=O)N2CCc3cc(-c4cn(C)c5ncnc(N)c45)ccc32)c1 [GSK2608899] | 0% | 0% | 4% | 17% | 1% | 10% | 31% | 0% | 18% | 1%
16 | N#Cc1cnc2cc(-c3cnc(CNCCN4CCOCC4)s3)ccc2c1Nc1ccc(Oc2ccccc2)cc1 [GW664114] | 0% | 0% | 2% | 0% | 0% | 96.3% | 5% | 0% | 0% | 18%
17 | CCOc1nccc(-c2c(-c3ccc(F)cc3)ncn2C2CCNCC2)n1 [SB-249175] | 24% | 23% | 26% | 20% | 5% | 100% | 5% | 10% | 38% | 35%

Row | SMILES | %Inh (PLK2) | %Inh (PLK3) | %Inh (PLK4) | %Inh (PRKCD) | %Inh (PRKCE) | %Inh (PRKCH) | %Inh (PRKCI) | %Inh (PRKCQ) | %Inh (PRKD1) | %Inh (PRKD2)
18 | COc1cccc(NC(=O)NCCNc2ccnc(Nc3ccc(F)cc3)n2)c1 [GSK1379879] | 0% | 0% | 4% | 0% | 18% | 5% | 20% | 12% | 0% | 0%
19 | CS(=O)(=O)c1cccc(CNc2nc(Nc3ccc4c(c3)CCC(=O)N4)ncc2C(F)(F)F)c1 | 29% | 31% | 51% | 4% | 0% | 0% | 13% | 0% | 0% | 0%
20 | CN(C)CCNS(=O)(=O)c1ccc(-c2ccnc3[nH]ccc23)cc1 [GSK977620] | 0% | 0% | 1% | 83% | 88% | 82% | 21% | 62% | 0% | 10%
21 | Cc1ccc(Nc2ccnc(Nc3ccc(C)c(F)c3)n2)cc1O.Cl [GW582868] | 0% | 3% | 0% | 0% | 6% | 0% | 25% | 0% | 0% | 0%
22 | COc1cccc(C2=C(Nc3cccc(O)c3)C(=O)NC2=O)c1 [SB-390771] | 0% | 0% | 15% | 20% | 27% | 19% | 16% | 98.4% | 0% | 0%
23 | Cc1cccc(Nc2nc(NCCN)ncc2C(N)=O)c1 [GSK1292139] | 0% | 0% | 10% | 26% | 44% | 22% | 2% | 7% | 85% | 87%
24 | O=C(Nc1n[nH]c2nc(-c3ccccc3O)ccc12)C1CC1 [SB-711880] | 0% | 0% | 0% | 25% | 0% | 0% | 27% | 0% | 0% | 5%
25 | COc1cccc2c(-c3ccncc3)c(-c3ccc(F)cc3)nn12 [GW468513] | 0% | 0% | 0% | 6% | 25% | 30% | 26% | 41% | 29% | 20%
26 | O=C(O)C(F)(F)F.O=c1[nH]ccc2nc(N[C@@H]3CCNC3)nc(Nc3ccc4c(c3)S(=O)(=O)CC4)c12 [GSK2181306] | 5% | 0% | 97.4% | 99.1% | 97.9% | 92.9% | 78% | 53% | 92.1% | 96.2%
27 | CNc1nccc(-c2ccc3c(N)n[nH]c3c2)n1 [GSK2206003] | 0% | 0% | 0% | 27% | 15% | 25% | 17% | 9% | 19% | 20%
28 | O=C1NC(=O)C(c2ccccc2Cl)=C1Nc1cccc(Cl)c1 [SB-342409] | 0% | 0% | 0% | 0% | 42% | 0% | 9% | 100% | 0% | 0%
29 | Nc1ncnc2scc(-c3ccc(NC(=O)Cc4cc(F)ccc4F)cc3)c12.O=C(O)C(F)(F)F [SB-731254-M] | 66% | 47% | 35% | 27% | 2% | 34% | 43% | 3% | 0% | 0%
30 | COC(=O)Nc1nc2ccc(Oc3ccc(NC(=O)Nc4cc(C(F)(F)F)ccc4F)cc3)cc2[nH]1.Cl [GW654607] | 0% | 0% | 0% | 4% | 12% | 8% | 21% | 16% | 28% | 3%
31 | CC(C)(C)c1ccc(C(=O)Nc2cn3cc(-n4ccnc4)ccc3n2)cc1 | 24% | 10% | 0% | 7% | 15% | 0% | 10% | 23% | 0% | 12%
32 | Cc1cc(-c2c(-c3ccc(F)cc3)ncn2CCCN2CCOCC2)nc(N)n1 [SB-222517] | 11% | 25% | 15% | 28% | 0% | 0% | 27% | 0% | 0% | 0%
33 | Cn1cc(-c2ccc3c(c2)CCN3C(=O)Cc2cc(F)cc(C(F)(F)F)c2)c2c(N)ncnc21 [GSK2635225] | 3% | 0% | 0% | 18% | 1% | 0% | 0% | 17% | 0% | 14%
